Results on 66 compounds are retold here after ChEMBL document CHEMBL4513216, “Probing the Open Global Health Chemical Diversity Library for Multistage-Active Starting Points for Next-Generation Antimalarials” (ACS Infect Dis, 2020).

Each structure is given as a SMILES string. The campaign covered roughly 69,000 compounds. About 8,600 (12%) showed an effect of 50% or more. What follows is part of a selection rich in strong results, with near analogues and random picks from the rest.

For this experiment, the system named is Plasmodium berghei. Put plainly: Screen against P. berghei liver stage (PbLuc), transformed with Luciferase, at 10uM. The format is functional, HepG2. To be noted: tested at 10 uM.
As to `Cc1csc(CNC(=O)N(C)Cc2cnn(C)c2)n1`, the INHIBITION is given as 54.4%. The same measure for `Cc1cc(-n2nc(C)nc2-c2cn(CCN)nn2)ccn1`: 41.5%; for `CN(C)c1ncccc1CNS(=O)(=O)c1ccc(F)c(F)c1`: 11.2%; for `O=C(CSCC1CC1)N1CCCN(Cc2ccc(F)cc2)CC1`: 23.9%.

Consider `c1ccc(Cc2noc(-c3ccc(NCC4COCCO4)nc3)n2)cc1` (stereo unspecified), for which the INHIBITION was 12.02%. Take `Cc1n[nH]c(C)c1NC(=O)CN1CCCC1c1noc(C2CC2)n1` (stereo unspecified): the INHIBITION was 26.5%. The same measure for `C[C@@H](NC(=O)c1cnccn1)c1c(-c2ccc(Cl)cc2)noc1C(=O)O`: 26%; for `CCOc1ccc(N(C)S(=O)(=O)c2c[nH]c(C(C)C)n2)cc1`: 10.3%. The same measure for `N#Cc1cccc(N2CCC3(CC2)Nc2ccccc2NC3=O)n1`: 14.3%.

With `COc1cccc(OCC(=O)NCc2ccc3[nH]c(=O)[nH]c3c2)c1`, the INHIBITION is on record as 12.6%.

As to `Cc1ccc(CNC(=O)N2CCc3ccccc3C2CO)s1` (stereo unspecified), the INHIBITION is 28.7%.

With `O=C(CC1CC1)NCc1cn2c(n1)CN(Cc1cccc(F)c1)CC2`, the INHIBITION was found to be 50.9%.

Turning to `CCCC1c2cccn2CCN1S(=O)(=O)N1CCOCC1` (stereo unspecified), the INHIBITION is listed as 1.65%. For `NC(=O)CN(Cc1ccc(Br)cc1)C(=O)c1cnccn1`, the INHIBITION stood at 4.22%.

`CC(=O)N(Cc1ncc(C(C)C)o1)C1CCN(CC2CCC2)C1` (stereo unspecified): the INHIBITION is 32.65%.

Consider `CC1=C(C#N)C(=O)NC(=O)/C1=C\c1c(C)[nH]n(-c2ccc(Cl)cc2)c1=O`, for which the INHIBITION was 11.5%. The same measure for `Cc1nc(CCCNC(=O)Nc2ccc(F)cc2F)n[nH]1`: 56.5%. Consider `O=C(N1CCCC1)N1CCC[C@]2(C[C@@H](OCc3ccncc3)CO2)C1`, for which the INHIBITION amounted to 53.9%. For `Cc1nccc(N(C)Cc2ncc(-c3ccccc3C(=O)O)s2)n1`, the INHIBITION came to 1.635%. As to `O=C(NC1CCN(c2ncccn2)CC1)c1cccc(-n2ccnc2)c1`, the INHIBITION was -2.94%.

For the compound `CN1CCc2cc(C(=O)N(C)C)c(NCC3CC3)nc2CC1`, the INHIBITION is recorded as 2.59%.

`CCOc1ccc(-c2nc(CN(C)Cc3c(C)noc3C)cs2)cc1`: the INHIBITION was 88.5%. Next, `CCNC(=O)C1CCN(Cc2ccc(C(=O)Nc3cnns3)cc2)C1` (stereo unspecified): 12.2%.

With `CC(C)c1nc(C2CCCN2Cc2ccccc2C#N)no1` (stereo unspecified), the INHIBITION is listed as 22.5%.

For `CN(C)C(=O)Cn1c2c(ccc1=O)CCN(Cc1cnn(C)c1)CC2`, the INHIBITION stood at 52.4%.

`Fc1ccc(C2CN(c3ncnc4nc[nH]c34)CCO2)cc1` (stereo unspecified): the INHIBITION amounted to -28.6%. As to `c1cc(CN2CCc3nc(N4CCOCC4)nc(NC4CC4)c3C2)co1`, the INHIBITION is -15.3%. In the case of `Cn1ncc2c(=O)[nH]c(CN3CCc4sccc4C3)nc21`, the INHIBITION is 13.3%. For `COc1ccccc1CNC(=O)c1ccccc1-n1cnc(CN)c1`, the INHIBITION was -1.85%. Next, `Cn1cc([C@@H]2CN(S(=O)(=O)c3ccccc3F)C[C@H]2N)c2ccncc21`: 18%; `Cc1cccc(Nc2ccc(C3CCCCN3)cn2)n1` (stereo unspecified): 70.3%. In the case of `Cc1ccc(-c2cnc3n2CCN(C)C32CCN(CC3CC3)CC2)cc1`, the INHIBITION is reported as -12.1%. Take `O=C(NC[C@H]1C[C@@H]2CCN1C[C@@H]2CN1CCCCC1)Nc1ccsc1`: the INHIBITION is 33.2%. As to `O=C(CCc1ccccc1F)NC1CCCN(c2ccccn2)C1` (stereo unspecified), the INHIBITION was -40.55%. Regarding `CC(C)(C)CC(=O)N1C[C@H]2CCN[C@H]2C1`, the INHIBITION is on record as 46.4%.

With `CNC(=O)C1CCC(NC(=O)c2cc(C3CC3)n(C(C)(C)C)n2)CC1` (stereo unspecified), the INHIBITION is 15.4%. Next, `CC(C)CCN1C[C@H]2CCN(C(=O)NC3CCCC3)CC[C@H]2S1(=O)=O`: 37.1%.

`Cc1nc(CN2CCC3(C2)CN(Cc2ccco2)C3)cs1`: the INHIBITION stood at 56.6%. Turning to `CN(C)CCn1c2c(ccc1=O)CC(NCc1cnn(C)c1)CC2` (stereo unspecified), the INHIBITION is reported as 31.2%.

Regarding `O=C(NCCSC1CCCC1)c1cnccn1`, the INHIBITION was determined as 4.41%. Consider `CCNC(c1cccnc1)c1ccc(F)cc1F` (stereo unspecified), for which the INHIBITION amounted to 30.6%.

Turning to `Cn1ncc2c1CCCN(C(=O)C1CC1)C2`, the INHIBITION is 24.69%. For the compound `COC(C)(C)CNC(=O)c1cn(-c2cccc(Cl)c2F)nn1`, the INHIBITION is on record as 18.7%. Next, `COc1ccc2c(c1)CCCN2C(=O)CN1CCOC(C)C1` (stereo unspecified): 50.9%; `COCCN(C(=O)c1cnccn1)c1nc2c(s1)CCc1c-2cnn1C`: 11.1%; `c1cnc(Nc2ccc(C3CCCCN3)cn2)cn1` (stereo unspecified): -15.1%. Regarding `COc1ccc(-c2nc(C)cc(SCC(N)=O)n2)cc1`, the INHIBITION turned out to be 85.5%. Take `COc1ccc(C)cc1C(C)NC(=O)Cn1ccc(=O)n(C)c1=O` (stereo unspecified): the INHIBITION is -25.9%. Next, `N#Cc1ccnc(N2CCN(CC(O)c3ccccc3)CC2)c1` (stereo unspecified): -76.3%. With `Cc1nc(C)c(S(=O)(=O)NC(=O)c2ccsc2)s1`, the INHIBITION stood at 21.8%. In the case of `Cc1nn(C)c(C)c1CCC(=O)NCC1(C(N)=O)CCOCC1`, the INHIBITION is on record as 26.4%. On to `CS(=O)(=O)NC1CCN(Cc2ccc(OCc3ccccn3)cc2)CC1`, for which the INHIBITION is reported as -1.83%. For `O=C(Cc1ccccn1)N1CCC2(CC1)CN(c1ccccn1)CCO2`, the INHIBITION came out at 21.7%. Next, `CCCS(=O)(=O)N1CCO[C@H]2[C@@H](Oc3cccnc3)CC[C@@H]21`: 10.5%; `CCCc1ccc(C(=O)N2Cc3c(Cn4ccnc4)nn(C)c3C2)cc1`: 78.8%; `Cc1c(I)cccc1C(=O)NCC1(CO)CC1`: -4.86%. Consider `Cc1nnc(N2CCOC(CN(C)C)C2)c(C#N)c1C` (stereo unspecified), for which the INHIBITION turned out to be 49.25%.

Regarding `NC(=O)c1ccc(N2CCCCC2)c(NC(=O)c2ccc(F)cc2F)c1`, the INHIBITION was 89.1%. As to `CC(C)(C)c1ccn(C2(C(=O)O)CCN(c3ncccc3C#N)CC2)n1`, the INHIBITION was 7.24%. Consider `O=C(c1cnc(C2CC2)nc1)N1CCCC(c2nccs2)C1` (stereo unspecified), for which the INHIBITION was 52%.

Turning to `O=C(COCC(=O)N(c1ccccc1)c1ccccc1)N1CCOCC1`, the INHIBITION is reported as 13.3%. For the compound `Cc1cc(C(=O)NCC(c2ccsc2)N(C)C)no1` (stereo unspecified), the INHIBITION is on record as 24%. `CCn1nc(C)c2nc(C)nc(NCCCn3cccn3)c21`: the INHIBITION was found to be 39.1%.

For the compound `O=C(Nc1cccnc1N1CCSCC1)c1cc2c(s1)CCCCC2`, the INHIBITION is reported as 19.8%.

Turning to `O=C1COC2(CCN(c3cccc(F)c3)CC2)CN1Cc1ccccn1`, the INHIBITION is listed as 42.3%. The same measure for `CN(C)Cc1nn(C)c2c1CCN(C(=O)CC1CC1)C2`: -4.99%.
